A selection: hits, their analogues and other compounds. The true share with any hit is near 2.6%.
Exocytosis inh: lytic granule exocytosis inhibition. TALL-104 LAMP-1 surface exposure, flow cytometry; cells stimulated with thapsigargin and PMA. inhibition, % at 10 µM. hit rate 0.66% among 360,000. AID 651702;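 active means inhibition above about 55%, limit read from the data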
TLR4-MyD88 BLA: inhibitors of human TLR4-MyD88 binding; O00206+Q99836; hit rate 0.18% among 200,000; inhibition, % at 8.4 µM; HeLa CL3-4 TLR4/MyD88 BLA complementation, FRET ratio; in the data active means inhibition above about 25%
Target sequence (O00206 whole entry, looked up): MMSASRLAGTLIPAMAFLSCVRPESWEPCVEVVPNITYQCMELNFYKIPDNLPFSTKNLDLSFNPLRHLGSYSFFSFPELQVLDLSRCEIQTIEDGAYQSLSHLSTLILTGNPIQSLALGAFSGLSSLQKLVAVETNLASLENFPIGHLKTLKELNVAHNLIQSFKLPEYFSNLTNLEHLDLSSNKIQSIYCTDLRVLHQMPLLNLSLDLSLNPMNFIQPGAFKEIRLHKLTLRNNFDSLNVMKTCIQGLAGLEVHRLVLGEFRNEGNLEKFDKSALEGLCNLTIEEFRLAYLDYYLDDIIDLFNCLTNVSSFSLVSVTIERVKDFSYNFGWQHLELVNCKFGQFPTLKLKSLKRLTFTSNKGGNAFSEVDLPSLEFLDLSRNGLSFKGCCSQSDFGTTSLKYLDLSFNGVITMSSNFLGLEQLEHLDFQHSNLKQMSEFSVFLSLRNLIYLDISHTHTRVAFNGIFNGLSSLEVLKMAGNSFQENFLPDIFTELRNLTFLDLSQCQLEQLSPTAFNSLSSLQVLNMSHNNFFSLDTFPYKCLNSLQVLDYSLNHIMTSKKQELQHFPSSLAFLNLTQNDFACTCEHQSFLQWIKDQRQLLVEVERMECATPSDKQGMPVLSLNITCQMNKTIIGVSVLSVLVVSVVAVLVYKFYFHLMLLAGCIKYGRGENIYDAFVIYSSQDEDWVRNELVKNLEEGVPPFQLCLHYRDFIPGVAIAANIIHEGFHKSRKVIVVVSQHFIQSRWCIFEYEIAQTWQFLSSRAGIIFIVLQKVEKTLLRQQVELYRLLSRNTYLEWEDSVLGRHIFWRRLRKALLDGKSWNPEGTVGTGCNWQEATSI
Target sequence (Q99836 whole entry, looked up): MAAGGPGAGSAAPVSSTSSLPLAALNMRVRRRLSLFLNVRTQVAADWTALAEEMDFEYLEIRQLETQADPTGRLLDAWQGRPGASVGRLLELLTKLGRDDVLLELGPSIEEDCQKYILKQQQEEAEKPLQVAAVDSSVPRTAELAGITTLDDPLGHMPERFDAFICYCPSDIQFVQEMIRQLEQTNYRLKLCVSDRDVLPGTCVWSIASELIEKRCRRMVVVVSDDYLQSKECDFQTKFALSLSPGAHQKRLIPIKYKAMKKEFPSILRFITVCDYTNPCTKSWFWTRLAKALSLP
ABHD5 PLIN5 PPI: inhibitors of human ABHD5-perilipin-5 interaction; Split G. princeps luciferase complementation, luminescence, 4 h; hit rate 0.78% among 360,000; inhibition, % at 4 µM; AID 602281; Q00G26+Q8WTS1;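 active means inhibition above the mean inhibition across every tested compound plus 3 SD, cut at about 22% in these data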
TLR9-MyD88 block: TLR9-MyD88 interaction inhibition; Q9NR96+Q99836; CHO BLA complementation TLR9-MyD88, CCF4 FRET ratio; inhibition, % at 4.98 µM; hit rate 0.21% among 340,000; AID 504734;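 active means inhibition above the mean over all tested compounds plus 3 SD, cut at about 21% in these data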
PRMT1 inh: PRMT1 (human) inhibition, primary screen. Q99873. recombinant PRMT1, activity-based probe fluorescence polarization. inhibition, % at 2.79 µM. hit rate 1.3% among 370,000. AID 652257;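 active means inhibition above about 21% made by adding two undisclosed values, limit read from the data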
NOD2 RIPK2 PPI: NOD2-RIPK2 protein interaction inhibition | inhibition, % at 4.98 µM | AID 624267 | O43353 | CHO BLA complementation NOD2-RIPK2, CCF4 ratio | hit rate 0.38% among 360,000; in the data active means inhibition above about 21%
PRMT1 inh conf: confirmation of human PRMT1 inhibitors; shares compounds with PRMT1 inh; recombinant His-PRMT1, activity-based probe fluorescence polarization; inhibition, % at 2.79 µM; hit rate 42% among 3,300; AID 687036;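 active means mean inhibition across replicates above the hit cutoff derived for the earlier primary screen, cut at about 22% in these data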
Hits are given with their value; - = inactive; . = no result given.

SMILES	Exocytosis inh	TLR4-MyD88 BLA	ABHD5 PLIN5 PPI	TLR9-MyD88 block	PRMT1 inh	NOD2 RIPK2 PPI	PRMT1 inh conf
CN(c1ccc(C(=O)COC(=O)C2CC2)cc1)S(C)(=O)=O	-	.	-	-	-	-	.
COc1ccc(/C=N/Nc2nnc(-c3ncc[nH]3)c3ccccc23)cc1	-	-	-	-	.	-	.
CN1CCN(C2Cc3ccccc3Sc3cc(C(F)(F)F)ccc32)CC1 (stereo not given)	.	.	.	.	-	.	.
Cc1cc(-c2n[nH]c(=S)n2N=Cc2cccc(Oc3ccccc3)c2)n[nH]1	.	.	.	.	-	.	.
CC1(C(=O)CSc2nc3ccccc3s2)CCC(=O)O1 (stereo not given)	-	-	-	-	29	-	22
CCOC(=O)C1Nc2ccc(C(=O)O)cc2C2C=CCC12 (stereo not given)	-	.	-	-	30	-	38
O=C(CN1CCN(S(=O)(=O)c2ccc(F)cc2)CC1)Nc1ccc(Cl)cn1	-	.	-	-	-	-	.
CC(=O)N1C[C@@H](CN2C(=O)CCC2=O)[C@@H]2C[C@H]1c1ccccc1N2C	.	.	.	.	-	.	.
COc1ccccc1-n1c(SC)nc(O)cc1=O	-	-	-	-	25	-	-
O=C(NN=Cc1ccccc1C(=O)O)C(=O)NN=Cc1ccccc1C(=O)O	-	.	-	-	103.9	-	-
CCOC(=O)C1(C)C=C(Nc2ccc(OC)cc2)C(=O)N1c1ccc(OC)cc1 (stereo not given)	-	-	-	-	-	-	.
C[c-]1[c-](C)[c-](C)[c-](C)[c-]1C.[Fe].c1cc2nccc(N3CCCC3)[c-]2c1 (stereo not given)	-	.	-	-	25.9	-	-
COc1ccc(/C=C/C(=O)c2cc3c(cc2N)OCO3)cc1	-	-	-	-	-	-	.
COc1ccc(-c2n[nH]c(C)c2-c2cscn2)c(O)c1	-	.	-	-	-	-	.
O=c1c2ccccc2nc(N2CCN(c3ccccc3)CC2)n1Cc1ccccc1	-	-	-	-	74.2	-	-
COc1cccc(S(=O)(=O)Nc2ccc(C(=O)NCc3ccco3)cc2)c1	-	-	-	-	-	-	.
O=S(=O)(Nc1nc(-c2ccco2)c(-c2ccco2)s1)c1ccc(F)cc1F	-	.	-	-	45.0	-	-
COc1ccc(-c2ccc3c(n2)CCCN3S(=O)(=O)c2ccccc2)cc1	.	.	.	.	-	.	.
O=C(Cc1ccccc1)NCC(=O)OCC(=O)c1ccc([N+](=O)[O-])cc1	-	-	-	-	76	-	67
COc1cccc(CC(=O)NCC2CCN(C(=O)C(=O)c3cccs3)CC2)c1	.	.	.	.	-	.	.
O=C(Nc1ccc(Br)cc1)OCCCN1CCC2(CCCCC2)C1=O	.	.	.	.	-	.	.
Cc1ccc(-c2n[nH]c(=S)n2/N=C/C=C\c2ccccc2[N+](=O)[O-])cc1	-	-	-	-	30	-	-
CC(=O)Nc1c(O)nc(SCC(=O)Nc2cccc(C)c2)[nH]c1=O	-	-	-	-	53.7	-	-
CCOc1ccc(C(=O)NN2C(=O)C3C4C=CC(O4)C3C2=O)cc1 (stereo not given)	-	-	-	-	53	-	-
CC(C)(C)C1CCC(OCC(O)CN2CCN(c3ccccn3)CC2)CC1 (stereo not given)	-	-	-	-	-	-	.
SMILES	Exocytosis inh	TLR4-MyD88 BLA	ABHD5 PLIN5 PPI	TLR9-MyD88 block	PRMT1 inh	NOD2 RIPK2 PPI	PRMT1 inh conf
COCCCNC(=O)C[C@H]1C[C@@]2(C(=O)OC)C(=C[C@H](C3CCCC3)O[C@@H]2C)N(Cc2ccc(Cl)cc2Cl)C1=O	.	.	.	.	-	.	.
O=C1CCC(=O)c2ccc3c4c(ccc1c24)CC3	-	.	-	-	26.7	-	-
Cc1ccc(N2C(=O)NC(NS(=O)(=O)c3ccccc3)(C(F)(F)F)C2=O)cc1 (stereo not given)	-	.	-	-	-	-	.
O=C1CC(N2CCC(c3nc4ccccc4[nH]3)CC2)C(=O)N1c1ccccc1F (stereo not given)	-	-	-	-	32	-	-
COc1ccc(CCNC(=O)c2cc(-c3ccco3)nc3ccccc23)cc1	.	.	.	.	39.5	.	-
O=C(Nc1nc(-c2ccco2)c(-c2ccco2)s1)c1ccc(F)cc1F	-	.	-	-	34.2	-	-
CCOC(=O)/C(C#N)=C/c1cc2cc(C)c(C)cc2nc1Cl	-	.	-	-	-	-	.
COc1ccc(N2C(=O)CC(N3CCC(c4nc5ccccc5[nH]4)CC3)C2=O)cc1 (stereo not given)	-	-	-	-	54	-	-
O=C(O)CN1C(=O)C2C3CC(C2C1=O)C1C(c2ccc(Cl)cc2)c2sc(=O)[nH]c2SC31 (stereo not given)	-	-	-	-	64	-	-
CCOC(=O)c1c(C=O)c(C)n(Cc2ccc(Cl)cc2)c1C	-	-	-	-	-	-	.
CC1(C)CCN2CCC(C)(C)c3c(O)ccc1c32	-	.	-	-	54.0	-	-
Cc1ccc(/C=C/C(=O)Nc2nn[nH]n2)o1	-	-	-	-	36	-	55
Cc1ccc(-n2c(SCC(=O)Nc3ccc4c5c(cccc35)CC4)nc(O)c(C)c2=O)cc1	-	-	-	-	36.6	-	31.4
CN(C)CCn1nnnc1SCC1=C(C(=O)O)N2C(=O)[C@@H](NC(=O)Cc3csc(N)n3)[C@H]2SC1	-	.	-	-	46	-	-
COc1ccc(OC)c(/C=N/NC(=O)c2cc(-c3ccc(C)o3)nc3ccccc23)c1	-	-	-	-	29.6	-	-
CCN(c1ccccc1)S(=O)(=O)c1ccc(OC)c(NC(=O)Cc2ccc(F)cc2)c1	-	.	-	-	-	-	.
CC(/C=N/n1c(-c2cc(C)[nH]n2)n[nH]c1=S)=C\c1ccco1	-	.	-	-	-	-	.
O=C(c1ccc(-c2ccc([N+](=O)[O-])cc2)o1)N1CCCCC1	-	-	-	-	46	-	-
O=c1nc2sc3ccccc3n2c(=O)n1-c1cccc(Cl)c1	-	-	-	-	.	-	.
Cc1cc(NC(=O)COC(=O)c2ccc([N+](=O)[O-])cc2Cl)no1	-	.	-	-	-	-	.
Cc1[nH]n(-c2ccccc2)c(=S)c1C=NCCCN=Cc1c(C)[nH]n(-c2ccccc2)c1=S	-	-	-	-	81	-	44
CC(=O)Nc1c(O)nc(SCC(=O)Nc2ccc(C(C)=O)cc2)[nH]c1=O	-	-	-	-	59.3	-	-
Cc1ccc(-c2ccccc2)n1-c1ccc(C(=O)O)cc1	-	-	-	-	73	-	-
Cc1ccc(S(=O)(=O)/N=S(/c2ccccc2)C(C)C)cc1 (stereo not given)	-	.	-	-	35	-	70
CC(=O)c1c(C)[nH]c(C(=O)OCC(=O)NCc2ccc(Cl)cc2)c1C	-	.	-	-	168.2	-	-
Cc1cc2c(nc1C)CCCN2S(=O)(=O)c1ccc(F)cc1	.	.	.	.	-	.	.

Assay outcomes as filed in PubChem.
